Measured values taken from PubChem BioAssay (NCATS).
Several values for one entry are separate records, joined by “and”; a condition that tells them apart may be missing. Identical values can stand only once. Results filed as inconclusive are left out. Activity calls are given as the source filed them. Unless noted, the call rests on the fitted dose curve.

Columns and labels:
[1] = qHTS assay for small molecule agonists of retinoid X receptor alpha signaling (AID 588544); conditions: HEK293T RXRa-UAS-bla, beta-lactamase reporter, 18 h; 530 nm emission;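 on activation: 0% = DMSO basal wells and 100% = reference agonist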
[2] = molecular target: Retinoic acid receptor RXR-alpha (Homo sapiens) (UniProt P19793); test: as above; conditions: HEK293T RXRa-UAS-bla, beta-lactamase reporter, 18 h; series mostly up to 76.7 µM
Sequence of Retinoic acid receptor RXR-alpha (Homo sapiens) (P19793 whole entry, looked up): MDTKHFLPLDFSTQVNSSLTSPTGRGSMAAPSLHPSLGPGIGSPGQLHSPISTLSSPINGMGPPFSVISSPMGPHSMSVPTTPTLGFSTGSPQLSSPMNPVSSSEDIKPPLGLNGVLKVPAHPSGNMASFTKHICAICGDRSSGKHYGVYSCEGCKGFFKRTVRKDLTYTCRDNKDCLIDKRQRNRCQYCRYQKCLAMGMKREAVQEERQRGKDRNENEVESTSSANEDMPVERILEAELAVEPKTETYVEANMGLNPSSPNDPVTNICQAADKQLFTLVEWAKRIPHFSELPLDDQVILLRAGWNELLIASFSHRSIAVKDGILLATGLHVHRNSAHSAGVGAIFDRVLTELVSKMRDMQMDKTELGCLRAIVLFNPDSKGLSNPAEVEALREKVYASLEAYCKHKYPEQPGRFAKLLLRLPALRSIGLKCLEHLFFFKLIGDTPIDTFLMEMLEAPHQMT

[3] = qHTS assay for small molecule antagonists of retinoid X receptor alpha signaling (AID 588546; active means well fitted inhibition curve with a large enough effect in the signal ratio, with a control signal flat, not every such curve was filed as active; the % refers to the signal ratio;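 further: cells stimulated with 9-cis-retinoic acid as agonist; on the % scale 0 is the no-effect control and ±100 the full control effect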); conditions: HEK293T RXRa-UAS-bla, beta-lactamase ratio, antagonist mode; measured here: W530 green channel, cytotoxicity proxy
How it was run: (§1)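 Beta-lactamase reporter inhibition, read as CCF4 fluorescence ratio (ex 405, em 460/530 nm) after 2 h at RT. HEK293T UAS-bla cells, 2500/well, were stimulated with 9-cis-RA at 500 or 100 nM final alongside test compound for 18 h at 37 C.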

[4] = molecular target: Retinoic acid receptor RXR-alpha (Homo sapiens) (UniProt P19793); test: as above; conditions: HEK293T RXRa-UAS-bla, beta-lactamase ratio, antagonist mode
How it was run: as §1

[5] = molecular target: Voltage-gated inwardly rectifying potassium channel KCNH2 (Homo sapiens) (UniProt Q12809); test: qHTS Assay for Small Molecule Inhibitors of the Human hERG Channel Activity (AID 588834; active means well fitted inhibition curve with a large enough effect;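 further: U2OS cells transduced with hERG by BacMam; top concentration of the series differs between compounds; on the % scale 0 is the no-effect control and ±100 the full control effect; lower thallium flux fluorescence means stronger hERG block; nearly all actives have a fitted effect of over 50% in size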); conditions: U2OS BacMam hERG, FluxOR thallium flux fluorescence; series mostly up to 92.2 µM
Sequence of Voltage-gated inwardly rectifying potassium channel KCNH2 (Homo sapiens) (Q12809 whole entry, looked up): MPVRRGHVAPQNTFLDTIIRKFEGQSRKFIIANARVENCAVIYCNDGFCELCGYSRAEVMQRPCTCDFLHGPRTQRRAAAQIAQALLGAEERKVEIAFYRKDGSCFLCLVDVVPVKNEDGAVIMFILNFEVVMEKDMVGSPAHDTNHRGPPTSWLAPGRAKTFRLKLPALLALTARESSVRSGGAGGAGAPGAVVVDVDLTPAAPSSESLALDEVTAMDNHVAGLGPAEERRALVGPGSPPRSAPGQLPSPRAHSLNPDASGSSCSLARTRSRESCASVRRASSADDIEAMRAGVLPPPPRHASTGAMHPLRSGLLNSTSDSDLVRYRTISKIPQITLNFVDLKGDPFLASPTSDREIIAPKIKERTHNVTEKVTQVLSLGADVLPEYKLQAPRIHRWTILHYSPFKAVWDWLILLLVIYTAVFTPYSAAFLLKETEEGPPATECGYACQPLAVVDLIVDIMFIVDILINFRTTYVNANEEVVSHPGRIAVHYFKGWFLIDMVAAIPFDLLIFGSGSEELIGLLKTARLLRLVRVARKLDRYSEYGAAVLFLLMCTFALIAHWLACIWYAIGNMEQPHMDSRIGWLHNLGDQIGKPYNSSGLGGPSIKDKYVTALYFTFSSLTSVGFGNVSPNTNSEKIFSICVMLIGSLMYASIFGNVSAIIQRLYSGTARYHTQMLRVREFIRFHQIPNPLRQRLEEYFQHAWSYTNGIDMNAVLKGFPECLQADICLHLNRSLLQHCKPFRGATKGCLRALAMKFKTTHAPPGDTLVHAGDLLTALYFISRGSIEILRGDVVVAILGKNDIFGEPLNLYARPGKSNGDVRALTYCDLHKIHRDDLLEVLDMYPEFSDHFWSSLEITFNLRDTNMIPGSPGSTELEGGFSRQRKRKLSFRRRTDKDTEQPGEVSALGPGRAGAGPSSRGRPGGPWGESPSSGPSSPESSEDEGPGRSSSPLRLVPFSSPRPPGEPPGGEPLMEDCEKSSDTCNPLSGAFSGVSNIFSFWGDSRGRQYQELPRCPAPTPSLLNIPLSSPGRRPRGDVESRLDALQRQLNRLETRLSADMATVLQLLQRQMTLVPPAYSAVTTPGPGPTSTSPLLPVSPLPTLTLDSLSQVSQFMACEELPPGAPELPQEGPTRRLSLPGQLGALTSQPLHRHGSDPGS
How it was run: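 Cells were infected with hERG-BacMam virus for 4 hrs at room temperature, grown overnight, then seeded at 2000/well. After dye loading and roughly 10 min compound treatment, thallium influx was triggered and fluorescence recorded.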

[6] = qHTS assay for small molecule agonists of the antioxidant response element (ARE) signaling pathway (AID 651741; active means well fitted activation curve with a large enough effect in the signal ratio; the % refers to the signal ratio; further: potency means the concentration at half of the fitted maximal effect; on activation: % of control where 0% means no effect); conditions: HepG2 ARE-bla reporter, beta-lactamase FRET ratio, 16 h; series mostly up to 96 µM
How it was run: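 Agonist activity is measured as ARE-driven beta-lactamase expression in a stable HepG2 reporter line, using 16 h compound treatment at 37 C and a FRET substrate fluorescence readout after 2 h.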

[7] = qHTS assay for small molecule activators of the p53 signaling pathway (AID 651743; active means well fitted activation curve with a large enough effect in the signal ratio, not every such curve was filed as active; the % refers to the signal ratio; further: % of control where 0% means no effect); conditions: HCT-116 p53RE-bla, beta-lactamase FRET ratio, 16 h; stronger effect = higher value
How it was run: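 A beta-lactamase reporter under p53 response element control, stably carried by HCT-116 cells, reported pathway activation. Test compounds were applied for 16 hours at 37 C, and fluorescence was measured 2 hours after adding the B/G FRET substrate.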

[8] = qHTS assay for small molecule activators of the nuclear factor-kappa B (NF-kB) signaling pathway (AID 651749; active means well fitted activation curve with a large enough effect in the signal ratio; the % refers to the signal ratio; further: % of control where 0% means no effect); conditions: NF-kB-bla ME-180 cells, beta-lactamase FRET ratio, 16 h; stronger effect = higher value
How it was run: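 FRET-based beta-lactamase detection in ME-180 cells reports NF-kB response-element-driven transcription following overnight (16 hr) compound treatment.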

[9] = molecular target: Thyroid hormone receptor beta (Homo sapiens) (UniProt P10828); test: qHTS assay for small molecule agonists of thyroid hormone receptor beta signaling (AID 588545); conditions: TR-UAS-bla GripTite HEK 293, beta-lactamase ratio, agonist mode, 18 h, percent of T3 response, DMSO as zero; series mostly up to 76.7 µM;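 further: 0% = DMSO only and 100% = 10 nM T3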
Sequence of Thyroid hormone receptor beta (Homo sapiens) (P10828 whole entry, looked up): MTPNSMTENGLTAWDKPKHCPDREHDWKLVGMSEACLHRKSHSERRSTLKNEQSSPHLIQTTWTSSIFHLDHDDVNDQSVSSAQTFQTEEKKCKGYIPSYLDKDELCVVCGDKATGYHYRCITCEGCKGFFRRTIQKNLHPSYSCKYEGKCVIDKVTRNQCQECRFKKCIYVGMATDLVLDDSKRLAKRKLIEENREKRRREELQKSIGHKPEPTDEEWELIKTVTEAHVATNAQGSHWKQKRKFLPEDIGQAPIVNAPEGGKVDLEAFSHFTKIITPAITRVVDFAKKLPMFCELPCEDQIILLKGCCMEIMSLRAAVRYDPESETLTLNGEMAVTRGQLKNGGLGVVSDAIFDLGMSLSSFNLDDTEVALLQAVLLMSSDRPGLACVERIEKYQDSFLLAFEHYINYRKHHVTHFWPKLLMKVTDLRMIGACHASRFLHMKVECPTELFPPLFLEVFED
How it was run: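 Efficacy and EC50 values derive from Hill fits of qHTS titration data, normalized to 10 nM T3 and DMSO-only wells. HEK 293 reporter cells were stimulated for 18 hrs at 37 C, with beta-lactamase activity measured by CCF4 fluorescence.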

[10] = molecular target: Thyroid hormone receptor beta (Homo sapiens) (UniProt P10828); test: qHTS assay for small molecule antagonists of thyroid hormone receptor beta signaling (AID 588547; active means well fitted inhibition curve with a large enough effect in the signal ratio, with a control signal flat, not every such curve was filed as active; the % refers to the signal ratio;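 further: cells stimulated with 0.4 nM T3 agonist during compound exposure; on the % scale 0 is the no-effect control and ±100 the full control effect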); conditions: TR-UAS-bla HEK293, beta-lactamase ratio, antagonist mode, 18 h
How it was run: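 Inhibition of T3-driven (0.4nM final) beta-lactamase reporter activity was measured over 0.59 nM to 92 uM compound after 18 h at 37 C. The cells were GripTite HEK293 TR-UAS-bla in charcoal/dextran-stripped serum, with CCF4 ratio read-out and IC50 from Hill fits.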

Structure (SMILES): c1ccc(Nc2ccccc2)cc1
- max response [1]: -15.4% and 2.86%
- outcome [2]: inactive
- max response [3]: 1.16% and -8.24%
- max response [4]: -5.42% (inactive) and 3.85% (inactive)
- Potency [5]: inactive
- Potency [6]: inactive
- activation [7]: 1.33% (inactive) and -1.7% (inactive)
- activation [8]: 0.526% (inactive) and -2.1% (inactive)

Structure (SMILES): O=C1OC(=O)c2c(Cl)c(Cl)c(Cl)c(Cl)c21
- max response [1]: -5.89% and -6.44%
- outcome [9]: inactive
- max response [3]: -4.9% and 1.94%
- max response [4]: 0.977% (inactive) and -5.45% (inactive)
- activity change % (negative = inhibition) [10]: -1.32% (inactive) and -1.29% (inactive)
- Potency [5]: inactive
- Potency [6]: inactive
- activation [7]: -2.26% (inactive) and 13.1% (inactive)

Structure (SMILES): Nc1nc(-c2ccccc2)cs1
- max response [1]: -6.18%
- outcome [2]: inactive
- max response [3]: 7.15%
- max response [4]: -5.77% (inactive)
- Potency [5]: inactive
- Potency [6]: 37.6 µM (active)
- activation [8]: 0.279% (inactive)

Structure (SMILES): COC(=O)c1ccccc1
- max response [1]: 0.622%
- outcome [2]: inactive
- max response [3]: -5.14%
- max response [4]: 4.4% (inactive)
- activity change % (negative = inhibition) [10]: -7.56% (inactive)
- Potency [5]: inactive
- activation [7]: 7.4% (inactive)
- activation [8]: 1.41% (inactive)

Structure (SMILES): Cc1cccc(C)c1[N+](=O)[O-]
- max response [1]: 18.2% and 6.02%
- outcome [9]: inactive
- max response [3]: 3.43% and -1.96%
- max response [4]: -16.7% (inactive) and -18.1% (inactive)
- activity change % (negative = inhibition) [10]: 3.5% (inactive) and -3.75% (inactive)
- Potency [5]: inactive
- Potency [6]: inactive

Structure (SMILES): O=C(O)c1ccc(Cl)c(Cl)c1
- max response [1]: 12.9%
- outcome [9]: inactive
- max response [3]: 11.8%
- max response [4]: 14.6% (inactive)
- activity change % (negative = inhibition) [10]: 2.03% (inactive)
- Potency [5]: inactive
- Potency [6]: inactive
- activation [7]: 3.05% (inactive)

Structure (SMILES): Clc1cc(Cl)cc(Cl)c1
- max response [1]: -9.27%
- outcome [2]: inactive
- max response [3]: -4.96%
- max response [4]: 2.45% (inactive)
- Potency [5]: inactive
- Potency [6]: inactive
- activation [7]: -2.32% (inactive)

Structure (SMILES): CCCC=O
- max response [1]: -4.54%
- outcome [2]: inactive
- max response [3]: 6.82%
- max response [4]: 14.7% (inactive)
- activity change % (negative = inhibition) [10]: -7% (inactive)
- Potency [5]: inactive
- activation [7]: -2.76% (inactive)
- activation [8]: -4.7% (inactive)

Structure (SMILES): Cc1ccc([N+](=O)[O-])c(N)c1
- max response [1]: 3%
- outcome [2]: inactive
- max response [3]: -20.5%
- max response [4]: -4.21% (inactive)
- activity change % (negative = inhibition) [10]: -0.142% (inactive)
- Potency [5]: inactive
- activation [7]: -3.31% (inactive)
- activation [8]: -0.448% (inactive)

Structure (SMILES): CCC(O)C(C)(C)C (stereo unspecified)
- max response [1]: -3.08%
- outcome [9]: inactive
- max response [3]: -1.12%
- max response [4]: -2.9% (inactive)
- activity change % (negative = inhibition) [10]: 9.28% (inactive)
- Potency [5]: inactive
- Potency [6]: inactive
- activation [7]: -0.0168% (inactive)
- activation [8]: -0.45% (inactive)

Structure (SMILES): BrC/C=C/CBr
- max response [1]: 2.54%
- outcome [9]: inactive
- max response [3]: -0.458%
- max response [4]: -9.94% (inactive)
- activity change % (negative = inhibition) [10]: 15.3% (inactive)
- Potency [5]: inactive
- Potency [6]: 42.2 µM (active)
- activation [7]: 0.265% (inactive)

Structure (SMILES): O=C(Cl)c1ccccc1[N+](=O)[O-]
- max response [1]: -17.2%
- outcome [2]: inactive
- activity change % (negative = inhibition) [10]: -10.2% (inactive)
- Potency [5]: inactive
- activation [7]: 0.51% (inactive)
- activation [8]: -0.445% (inactive)

Structure (SMILES): C/C=C(/C)C#N
- max response [1]: -23.6%
- outcome [9]: inactive
- max response [3]: 0.293%
- max response [4]: 32% (inactive)
- activity change % (negative = inhibition) [10]: 15% (inactive)
- Potency [5]: inactive
- Potency [6]: inactive
- activation [7]: -0.853% (inactive)
- activation [8]: -0.053% (inactive)

Structure (SMILES): CC1CCCO1 (stereo unspecified)
- max response [1]: 11.5%
- outcome [2]: inactive
- activity change % (negative = inhibition) [10]: 1.5% (inactive)
- Potency [5]: inactive
- Potency [6]: inactive
- activation [7]: -2.21% (inactive)
- activation [8]: -0.396% (inactive)

Structure (SMILES): CC=O
- max response [1]: -8.77%
- outcome [2]: inactive
- max response [3]: -2.19%
- max response [4]: -0.48% (inactive)
- Potency [5]: inactive
- Potency [6]: inactive
- activation [7]: 0.53% (inactive)
- activation [8]: 9.05% (inactive)

Structure (SMILES): O=Nc1ccc(NO)cc1
- outcome [9]: inactive
- activity change % (negative = inhibition) [10]: -12.9% (inactive)
- Potency [5]: inactive
- Potency [6]: 13.3 µM (active)
- activation [7]: -5.55% (inactive)

Structure (SMILES): O=Cc1cccc(Br)c1
- max response [1]: 0.636%
- outcome [9]: inactive
- max response [3]: 0.346%
- max response [4]: 4.36% (inactive)
- activity change % (negative = inhibition) [10]: -16.4% (inactive)
- Potency [5]: inactive
- activation [7]: -0.251% (inactive)

Structure (SMILES): C/C=C1\CC2C=CC1C2 (stereo unspecified)
- max response [1]: -9.1%
- max response [3]: -2.6%
- max response [4]: 6.71% (inactive)
- activity change % (negative = inhibition) [10]: 2.19% (inactive)
- Potency [5]: inactive
- Potency [6]: inactive
- activation [7]: 0.178% (inactive)
- activation [8]: -0.076% (inactive)

Structure (SMILES): ON=C1CCCCC1
- max response [1]: -11.2%
- outcome [9]: inactive
- max response [3]: 5.82%
- max response [4]: 4.41% (inactive)
- activity change % (negative = inhibition) [10]: 8.44% (inactive)
- Potency [5]: inactive
- activation [7]: -1.24% (inactive)
- activation [8]: -0.0489% (inactive)

Structure (SMILES): O=[N+]([O-])c1ccc(Cl)cc1Cl
- max response [1]: -6.43%
- outcome [9]: inactive
- max response [3]: -4.28%
- max response [4]: 10.3% (inactive)
- activity change % (negative = inhibition) [10]: 17.6% (inactive)
- Potency [5]: inactive
- activation [8]: 0.0961% (inactive)
